Source: PubChem BioAssay (EPA / NIEHS)
Activity calls are given as the source filed them. Rule for the calls: active = hit-call score of the fitted dose curve at least 0.9, where 1 is the maximum; inactive = score below 0.9.

Test: APR_HepG2_NuclearSize_72hr: Apredica 72-hour HepG2 Assay for Nuclear Size (AID 2282925)
Conditions: high-content imaging, actives raise or lower the signal
Procedure, shortened: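 HepG2 cells were exposed to compounds at ten concentrations from 0.39 to 200 uM (duplicate, 0.5% DMSO final) for 72 hr. After fixation in 3.7% formaldehyde, nuclei were stained with Hoechst 33342 (2 ug/mL) and imaged at 20x.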

outcome, inactive:
Cc1ccc(S(=O)(=O)O)cc1C
CCn1nc(Cc2ccccc2)cc1C1CCN(C[C@H]2C[C@H](N(C)[C@@H](C(=O)O)C(C)C)C[C@@H]2c2cccc(F)c2)CC1
CCCCC(CC)COC(=O)CCCCCCCCC(=O)OCC(CC)CCCC (configuration not stated)
CC(C)CCO
CCN(C(=O)c1cc(C)cc(OC[C@H](C)Nc2ccncc2)c1)C(C)C
O=C1CCCCCN1
Cn1cnc([N+](=O)[O-])c1Sc1ncnc2nc[nH]c12
